The panel holds about 79,000 compounds, 15% with a hit somewhere; the sample as a whole holds those more often. Calls of active or inactive are those of the source. No stated cut-off is given here; in the data, active means growth inhibition above about 70%; inactive means the rest. Where a SMILES comes first, the peptide text is derived from it.

Drawing on PubChem BioAssay (NCI), this text covers growth inhibition for 40 compounds.

The first experiment is described as follows: NCI Yeast Anticancer Drug Screen. Data for the cln2 rad14 strain (AID 165).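 Further: 0% = growth equal to vehicle treated cultures.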 Conditions: S. cerevisiae cln2 rad14 strain, at 50.0 µM, hits give high values. The method in brief: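 Relative to vehicle controls, growth inhibition of compound-treated cln2 rad14 yeast was recorded.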
Regarding `CCOc1c(N=Nc2ccccc2C)c(C)nn1C(N)=S`, the growth inhibition is -24.6% (inactive).

Consider `O=[N+]([O-])c1ccc(N/N=C2\C=CCCC2)c([N+](=O)[O-])c1`, for which the growth inhibition was 15.3% (inactive).

Turning to `CCOc1cccc(C=Nc2ccccc2SSc2ccccc2N=Cc2cccc(OCC)c2O)c1O`, the growth inhibition was 2.85% (inactive).

For the compound `Cc1cccc(NC(=O)O/N=C(\Cl)C(C)C)c1`, the growth inhibition is 0.4% (inactive).

Consider `O=c1c(-c2c(-c3ccccc3)oc3ccc(Cl)cc3c2=O)c(-c2ccccc2)oc2ccc(Cl)cc12`, for which the growth inhibition was 7.25% (inactive).

In the case of `NNC(=O)c1nc[nH]c1C(=O)NN`, the growth inhibition is -14.3% (inactive).

In the case of `CSCCC(N)=O`, the growth inhibition was 0.05% (inactive).

`CC(=O)c1cc([N+](=O)[O-])c[nH]1`: the growth inhibition is -19.1% (inactive).

`CC(C)=Cc1cc(-c2cc(C=C(C)C)on2)no1`: the growth inhibition was 1.15% (inactive).

As for `CN1C(C(=O)O)CCC1C(=O)O` (stereo not drawn), the growth inhibition was -31.8% (inactive).

As to `O=C(N/N=C\c1cccc2c([N+](=O)[O-])cccc12)Nc1ccccc1`, the growth inhibition is 2.6% (inactive).

As to `CCOc1ccc(C(C)c2cc3c(cc2OC)OCO3)cc1` (stereo not drawn), the growth inhibition was -1.55% (inactive).

For the compound `Cc1ccccc1-c1nc2c([nH]1)c(=O)n(C)c(=O)n2C`, the growth inhibition was -32.3% (inactive).

Turning to `CCC(c1cccc(OC)c1)C(C(=O)O)c1ccc(OC)cc1` (stereo not drawn), the growth inhibition is 7.15% (inactive).

Take `N#CCCOCCSCCC#N`: the growth inhibition is -5.45% (inactive).

With `C1C[OH+]CC[OH+]CCNCC[OH+]CC[OH+]CCN1.Cl.[Cl-].[Pt+4]`, the growth inhibition was 10.4% (inactive).

`O=NN(CCCl)C(=O)NCc1ccc[n+]([O-])c1`: the growth inhibition was 4.25% (inactive).

`C/C=C/c1nc2ccccc2[nH]1`: the growth inhibition was -2.45% (inactive).

For `N#CC(c1ccccc1)c1cccc(C(=O)O)c1` (stereo not drawn), the growth inhibition was -20.4% (inactive).

In the case of `Cn1cc(C2(C)CC(C)(C)c3c2n(C)c2ccccc32)c2ccccc21` (stereo not drawn), the growth inhibition is 7.15% (inactive).

Regarding `OCCN(c1ccccc1)c1nc(N(CCO)c2ccccc2)nc(N(CCO)c2ccccc2)n1`, the growth inhibition was 7.75% (inactive).

Consider `N#CCCN(C1=NN(C(=O)CC(=O)Nc2cccc(Cl)c2)C(c2ccccc2)C1)c1ccccc1Cl` (stereo not drawn), for which the growth inhibition is 11.5% (inactive).

As to `CNC(=S)N(C)c1ccccc1`, the growth inhibition is -57.4% (inactive).

A short description of the next experiment: NCI Yeast Anticancer Drug Screen. Data for the bub3 strain (AID 167). As to conditions: S. cerevisiae bub3 mutant strain, at 50.0 µM, hits give high values. The gist of the method:
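Inhibition values come from growth of compound-treated mutant yeast normalised to vehicle-treated controls.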
For the compound `c1ccc2c(C3CO3)c3ccc4ccccc4c3cc2c1` (stereo not drawn), the growth inhibition is 99.2% (active).

As for `O=C(NC(=O)c1c(F)cccc1F)Nc1cccc(C(F)(F)F)c1`, the growth inhibition was -3.3% (inactive).

In the case of `CC(C)(C)CC(C)(C)[N+](=O)[O-]`, the growth inhibition was -3.25% (inactive).

As for `CC(OC1CC(=O)CC2C(=O)C=CC(=O)C12)c1ccccc1` (stereo not drawn), the growth inhibition was 28.4% (inactive).

As for `Cn1cc(N=P(c2ccccc2)(c2ccccc2)c2ccccc2)c(=O)n(C)c1=O`, the growth inhibition is -2.15% (inactive).

Regarding `O=c1[nH]cnc2ncnn12`, the growth inhibition is 21% (inactive).

As to `CCOc1c(Cl)cc(Cl)cc1C(c1ccc(Cl)cc1S(=O)(=O)O)c1cc(Cl)cc(Cl)c1OCC`, the growth inhibition is 99% (active).

Regarding `COC(=O)C1(C)CCCC2(C)C3CC4OC4(C(C)C)CC3(O)CCC12` (stereo not drawn), the growth inhibition was -12.1% (inactive).

As for `CC(=O)NC(C(=O)NC(C)C(=O)N1CCCC1C(=O)O)C(C)C` (stereo not drawn) (Ac-Val-Ala-Pro-OH; configuration not given here), the growth inhibition was 0.6% (inactive).

With `Cc1cc(Br)cc(C)c1NC(=O)C(=O)C1C(=O)C(CC2C(=O)c3ccccc3C2=O)C(=O)CC1(C)C` (stereo not drawn), the growth inhibition is 4.35% (inactive).

On to `O=C(O)c1cccc(C2=CCCC2)c1`, for which the growth inhibition was -26.5% (inactive).

`CCC(=O)C(=O)c1ccccc1`: the growth inhibition is -1.05% (inactive).

As to `CSc1c(C#N)c(N)nc2c(N=Nc3ccc(Cl)cc3)c(N)nn12`, the growth inhibition is -6.5% (inactive).

As to `Oc1cccc2ccc(Br)nc12`, the growth inhibition was 5.45% (inactive).

For `c1ccc(P(CCCP(c2ccccc2)c2ccccc2)c2ccccc2)cc1`, the growth inhibition was -0.05% (inactive).

`CC(C=O)C1CCCCC1` (stereo not drawn): the growth inhibition is 8.95% (inactive).

Take `O=C(OCC(Cl)(Cl)Cl)N1[C@H]2C3=C(CCC3)[C@@H]([C@H]3O[C@H]32)N1C(=O)OCC(Cl)(Cl)Cl`: the growth inhibition was 10% (inactive).

On to `CCOc1c(N=Nc2ccccc2C)c(C)nn1C(N)=S`, for which the growth inhibition is 21.1% (inactive).

Turning to `O=[N+]([O-])c1ccc(N/N=C2\C=CCCC2)c([N+](=O)[O-])c1`, the growth inhibition was -12.6% (inactive).

In the case of `CCOc1cccc(C=Nc2ccccc2SSc2ccccc2N=Cc2cccc(OCC)c2O)c1O`, the growth inhibition was 68.6% (inactive).

Regarding `Cc1cccc(NC(=O)O/N=C(\Cl)C(C)C)c1`, the growth inhibition was 35.4% (inactive).

Turning to `O=c1c(-c2c(-c3ccccc3)oc3ccc(Cl)cc3c2=O)c(-c2ccccc2)oc2ccc(Cl)cc12`, the growth inhibition was 17.3% (inactive).

Regarding `NNC(=O)c1nc[nH]c1C(=O)NN`, the growth inhibition was -7.6% (inactive).

Consider `CSCCC(N)=O`, for which the growth inhibition was -16.8% (inactive).

As for `CC(=O)c1cc([N+](=O)[O-])c[nH]1`, the growth inhibition was 9.25% (inactive).

Turning to `CC(C)=Cc1cc(-c2cc(C=C(C)C)on2)no1`, the growth inhibition is -8% (inactive).

Turning to `CN1C(C(=O)O)CCC1C(=O)O` (stereo not drawn), the growth inhibition was -0.4% (inactive).

On to `O=C(N/N=C\c1cccc2c([N+](=O)[O-])cccc12)Nc1ccccc1`, for which the growth inhibition was -16.6% (inactive).

In the case of `CCOc1ccc(C(C)c2cc3c(cc2OC)OCO3)cc1` (stereo not drawn), the growth inhibition was 27.5% (inactive).

Turning to `Cc1ccccc1-c1nc2c([nH]1)c(=O)n(C)c(=O)n2C`, the growth inhibition was 0.25% (inactive).

As to `CCC(c1cccc(OC)c1)C(C(=O)O)c1ccc(OC)cc1` (stereo not drawn), the growth inhibition is 7.35% (inactive).

Take `N#CCCOCCSCCC#N`: the growth inhibition is 1% (inactive).

With `C1C[OH+]CC[OH+]CCNCC[OH+]CC[OH+]CCN1.Cl.[Cl-].[Pt+4]`, the growth inhibition was -3.65% (inactive).

Take `O=NN(CCCl)C(=O)NCc1ccc[n+]([O-])c1`: the growth inhibition was 2.2% (inactive).

Regarding `C/C=C/c1nc2ccccc2[nH]1`, the growth inhibition was -6.45% (inactive).

For `N#CC(c1ccccc1)c1cccc(C(=O)O)c1` (stereo not drawn), the growth inhibition was -25.9% (inactive).

On to `Cn1cc(C2(C)CC(C)(C)c3c2n(C)c2ccccc32)c2ccccc21` (stereo not drawn), for which the growth inhibition is -17.9% (inactive).

Turning to `OCCN(c1ccccc1)c1nc(N(CCO)c2ccccc2)nc(N(CCO)c2ccccc2)n1`, the growth inhibition is 29.9% (inactive).

As for `N#CCCN(C1=NN(C(=O)CC(=O)Nc2cccc(Cl)c2)C(c2ccccc2)C1)c1ccccc1Cl` (stereo not drawn), the growth inhibition was -14.9% (inactive).

As for `CNC(=S)N(C)c1ccccc1`, the growth inhibition was 8.05% (inactive).
